# This excerpt belongs to a sample that is enriched for hits.
# ClpP mod: qHTS Assay for Activators of ClpP; ATP-dependent Clp protease proteolytic subunit (Bacillus subtilis (strain 168)), P80244; purified B. subtilis ClpP, FRET peptide cleavage, 20 min; Potency, µM (doses to about 57.5 µM), for the others: top-dose activity change, negative = active; 340,000 tested, 1.9% active; AID 651965, 2013; active = well fitted falling curve with a large enough effect; inconclusive = small, poorly fitted or top-dose-only effect; inactive = no such curve, though single readings can be large or run the other way; note: potency is the fitted concentration of half-maximal effect; the source files actives as falling curves though it sought activators and does not explain the sign; nearly all actives have a fitted effect of over 65% in size
# Target sequence (P80244 whole entry, looked up): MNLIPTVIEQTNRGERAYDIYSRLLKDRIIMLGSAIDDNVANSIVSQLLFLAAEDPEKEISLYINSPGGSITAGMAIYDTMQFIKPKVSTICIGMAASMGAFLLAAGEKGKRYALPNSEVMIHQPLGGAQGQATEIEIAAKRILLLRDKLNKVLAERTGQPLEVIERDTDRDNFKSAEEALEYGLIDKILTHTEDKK
#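 Buffer: 100 mM Tris/HCl pH8, 100 mM KCl, 0.05% low protease BSA, 2.5% glycerol, 0.01% Tween-20. ClpP 10 microg/mL final; 20 min RT; delta FRET normalized to ADEP and DMSO controls.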
# Menin MLL FP FL: displaces fluorescein MLL peptide from human menin; Fluorescence polarization, fluorescein-MLL peptide displacement from menin; FP activity change, % at 61.4 µM; 290,000 tested, under 10 active; active = well fitted curve in the direction sought with a large enough effect in the polarisation, not every such curve was filed as active; inconclusive = small, poorly fitted or top-dose-only effect, or effect the other way, or a change in a side signal; inactive = no such curve, though single readings can be large or run the other way; the % refers to the polarisation; note: % of control where 0% means no effect
# MLL CXXC-DNA inh: MLL CXXC-DNA interaction inhibition; Q03164; MLL-CXXC / FITC-HOXA9 DNA fluorescence polarization; Potency, µM (titrated, usually from 115 µM), without a hit: top-dose activity change, negative = inhibition, most hits filed as inhibitors; 290,000 tested, 0.037% active; AID 2662; active = well fitted inhibition curve with a large enough effect in the polarisation, with a control signal flat, not every such curve was filed as active; inconclusive = small, poorly fitted or top-dose-only effect, or effect the other way, or a change in a side signal; inactive = no such curve, though single readings can be large or run the other way; the % refers to the polarisation; note: potency is the fitted concentration of half-maximal effect
#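 Steps: dispense CXXC domain solution (7 uM) → pin compounds or unlabeled HOX-A9 DNA control → 5 min ambient → add FLSN-HOX-A9 solution (50 nM) → spin → 30 min ambient → fluorescence polarization. Tris pH 7.5/NaCl/DTT/BSA buffer.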
# p53 reactivation: restores transcriptional activity of mutant p53. Potency, µM (highest dose often 92.2 µM), for inactives: top-dose activity change, positive = activation, most hits filed as activators. H1299 p53-A138V BP100-luciferase reporter, luminescence, 24 h. 320,000 tested, 0.063% active. AID 504706; note: potency is the fitted concentration of half-maximal effect; % of control where 0% means no effect; nearly all actives have a fitted effect of over 45% in size
#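 H1299 (p53-null), stable ts p53-A138V + BP100-Luc; 1000 cells/well, Opti-MEM/10% FBS; cpd 4 pt, 1:5; 24 h, 37 deg C, 5% CO2; detection reagent 10 min RT; luminescence.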
# Menin MLL FP TR: menin-MLL binding inhibition, Texas Red mutant peptide; O00255; Menin + Texas Red MLL mutant peptide, fluorescence polarization; Potency, µM (top dose mostly 61.6 µM), for inactives: top-dose FP activity change, negative = inhibition, most hits filed as inhibitors; 270,000 tested, 0.23% active; AID 1768; active = well fitted inhibition curve with a large enough effect in the polarisation, with a control signal flat, not every such curve was filed as active; inconclusive = small, poorly fitted or top-dose-only effect, or effect the other way, or a change in a side signal; inactive = no such curve, though single readings can be large or run the other way; the % refers to the polarisation; note: potency is the fitted concentration of half-maximal effect; % of control where 0% means no effect
# MLL CXXC Fl: inhibitors of human MLL CXXC domain-DNA interaction; shares compounds with MLL CXXC-DNA inh; MLL CXXC-DNA binding, fluorescein FP; Potency, µM (doses to about 345 µM), for inactives: at the top dose activity change, negative = inhibition, hits mostly inhibitors; 200 tested, 70% active; note: potency is the fitted concentration of half-maximal effect; nearly all actives have a fitted effect of over 80% in size
# MLL CXXC TxRed: inhibitors of human MLL CXXC domain-DNA interaction, Texas Red format. shares compounds with MLL CXXC-DNA inh. AID 624161. 200 tested, 40% active. Potency, µM (series often up to 345 µM), for the others: at the highest dose activity change, negative = inhibition, usual class: inhibitors. MLL CXXC-DNA binding, Texas Red fluorescence polarization; note: potency is the fitted concentration of half-maximal effect; % is set by controls: 0 for no effect and ±100 for the full control effect; nearly all actives have a fitted effect of over 75% in size
# MLL CXXC TRF: inhibitors of human MLL CXXC domain-DNA interaction, HTRF format; shares compounds with MLL CXXC-DNA inh; MLL CXXC-DNA binding, HTRF, biochemical; Potency, µM (series often up to 172 µM), for the others: top-dose activity change, negative = inhibition, most hits filed as inhibitors; 210 tested, 30% active; AID 624162; note: % is set by controls: 0 for no effect and ±100 for the full control effect; nearly all actives have a fitted effect of over 80% in size
# Numbers without * were called inactive; u = inconclusive; x = no result shown; [ ] = remark or other dose. Unless noted, calls come from the whole dose curve; as a rule, active = well fitted curve in the direction sought with a large enough effect; inconclusive = small, poorly fitted or top-dose-only effect, or another doubt; inactive = no such curve, though single readings can be large; an effect the other way counts as inactive or inconclusive.
SMILES,ClpP mod,Menin MLL FP FL,MLL CXXC-DNA inh,p53 reactivation,Menin MLL FP TR,MLL CXXC Fl,MLL CXXC TxRed,MLL CXXC TRF
O=c1[nH]c(S)c(/C=C2\C=Nc3ccccc32)s1,0.7%,u,35.5µM*,2.8%,x,126µM*,u,u
Cc1ccc(-c2nnc(SC(C)C(=O)NCc3ccco3)n2C)cc1 (stereo not given),0.1%,x,x,x,x,x,x,x
COc1ccc(CC(=O)Nc2nnc(-c3cccc([N+](=O)[O-])c3)s2)cc1,-2.1%,2.4,20.6%,8.9%,18.5%,x,x,x
CN(C)c1ccc(/C=C/c2ccnc3ccc(F)cc23)cc1,-14.6%,x,x,x,x,x,x,x
O=S1(=O)CCOCCCN1Cc1ccc(F)cc1,-1.0%,x,x,x,x,x,x,x
N#CC(C#N)=C1C=C2C=C(N3CCCCC3)CCC2CC1 (stereo not given),1.9%,x,u,-8.7%,u,0.142µM*,126µM*,198.7%
CC(=O)Nc1ccc(/C=C/C(=O)c2ccc(-n3nncc3-c3ccccc3)cc2)cc1,-7.8%,x,x,x,x,x,x,x
Cc1ccc(/C=C2/C(=O)c3ccc(C(=O)O)cc3C2=O)o1,-1.7%,u,39.8µM*,0.6%,u,u,u,38.5µM*
N.N.O=C(O)C1(C(=O)O)CCC1.[Pt],x,u,u,x,6.0%,8.0%,u,48.5µM*
COC(=O)C(C(C)=O)C1c2ccccc2C=C(C)N1C(=O)OC (stereo not given),x,-1.4[11.7 µM],x,x,-0.7%[11.7 µM],x,x,x
NS(=O)(=O)c1ccc(NC2=CC(=O)C(=O)c3ccccc32)cc1,x,-5.4,u,-5.3%,u,u,u,107.8%
COc1cc(/C=C2\C(=O)NN(c3ccccc3)C2=O)cc([N+](=O)[O-])c1O,x,7.3,25.1µM*,-0.3%,u,44.8µM*,113µM*,26.2%
O=c1[nH]c(-[n+]2ccccc2)c(/C=N/NC([S-])=Nc2ccccc2)s1,1.2%,u,35.5µM*,-0.5%,x,u,u,30.5%
C#CCOc1ccc(/C=C2/C(=O)N(c3cccc(C(=O)O)c3)N=C2C)cc1OC,x,-1.8,44.7µM*,15.9%,u,44.8µM*,71.1µM*,96.8µM*
COc1cccc(OC)c1C1=Nn2c(nnc2-c2ccccc2C)SC1,x,0.3,x,x,2.5%,x,x,x
Cc1nn(-c2ccccc2)c(NC(=O)NS(=O)(=O)c2ccc(Cl)cc2)c1C#N,x,-2.9,x,x,7.1%,x,x,x
COCCCNC(=O)c1cc2c(-c3cccc(OC)c3)nn(C)c2s1,4.2%,-0.4,16.7%,-1.4%,-28.7%,x,x,x
Cc1cc(N(C)C)cc(C)c1/C=C/c1cc[n+](C)c2ccccc12,-18.3%,x,x,x,x,x,x,x
Cc1ccc(Sc2ccccc2CN(C)C)c(N)c1,x,1.8,x,x,-0.2%,x,x,x
Cc1cc2n(n1)C(c1ccc(N(C)C)cc1)Nc1ccccc1-2 (stereo not given),-26.6%,3.9,0.5%,11.4%,u,x,x,x
